40 compounds from PubChem BioAssay (EPA / NIEHS) can be followed below.

One may read the AC50 as the concentration giving half of the maximal activity seen.

Values joined by “and” are separate entries in the source; they are usually repeats but may differ in a detail not shown here. Equal entries are not always repeated. Active and inactive are the calls of the source. Rule for the calls: active = hit-call score of the fitted dose curve at least 0.9, where 1 is the maximum; inactive = score below 0.9.

Read-out in this assay: MicroRNA 122 (MIR122), gene 406906
The assay is described as follows: LTEA_HepaRG_MIR122: Life Technologies and Expression Analysis (LTEA) Assay for MicroRNA 122 (MIR122) using HepaRG (AID 2283516). Particulars: mRNA level, 48 h; actives raise or lower the signal. As to the method:
LTEA_HepaRG is a cell based, multiplexed-readout assay that uses HepaRG, a human liver cell line, with measurements taken at 48 hours after chemical dosing on a 96-well plate.LTEA_HepaRG_MIR122 is one of 102 assay component(s) measured in the LTEA HepaRG cell culture assay. It is a marker of MicroRNA.Data from the assay component LTEA_HepaRG_MIR122 was analyzed into 1 endpoint. This assay endpoint, LTEA_HepaRG_MIR122, was analyzed with bidirectional fitting relative to DMSO as the negative control and baseline of activity. Using a type of inducible reporter, measures of mRNA induction for gain or loss-of-signal activity can be used to understand regulation of transcription factor activity. To generalize the intended target to other relatable targets, this assay endpoint is annotated to the microrna intended target family, where the subfamily is post-transcriptional regulation.
A total of 1060 chemcials from the ToxCast library were tested in eight-point concentration-response experiments. Cell culture and cytotoxicity assays were conducted at Thermo Fisher Scientific's Custom Services facility (Madison, WI). A single lot of human HepaRG cells (Thermo Fisher Scientific, Frederick, MD) was used for the cell culture experiments. 96-well format collagen type I coated plates of human HepaRG cells were prepared using established methods. Briefly, cryopreserved HepaRG cells were thawed, plated at a density of approximately 100,000 cells/well in HepaRG Thaw, Plate, and General Purpose media (HPRG770, Thermo Fisher Scientific), and incubated for 48 hours. 0.5% DMSO was selected as vehicle control to balance the requisite need of DMSO in HepaRG cultures to maintain differentiation (for example, baseline metabolism, proportions of hepatocytes vs. cholangiocytes), while enabling further hepatic receptor pathway activation (for example, PXR and CAR) in response to chemical exposure. 48 hours after plating, the culture medium was replaced with HepaRG Serum-Free Incudtion Media. Cells were exposed to each test chemical in duplicate and maintained in CO2 incubators for another 48 hours. Chemical plates were thawed to room temperature and 200x concentrations of treatment groups were prepared. 8-point conentration-reponse curves were made with the highest exposure at 100 uM, followed by half-log dilutions, all in 0.5% DMSO. Each test plate contained variouse controls, induction positive controls (1mM phenobarbital), cytotoxicity positive controls ([…] aflatoxin B1), vehicle controls (0.5% DMSO), and total lysis controls (0.5% DMSO). Cell morphology images were taken using an Essen IncuCyte FLR automated microscope, with six 96-well plates imaged in about 24 minutes. Images were captured and exported and JPEG files. Spent culture media was transfered to black-well plates for the LDH assay, and remaining media was sorted at -80 C for later use. Cells were treated with RLT buffer and frozen until shipped for gene expression analysis. Total RNA was isolated from the cell suspension in 75 uL of Buffer RLT (Qiagen, Germantown, MD 20874) by Quintiles/Expression Analysis (Durham, NC) using a custom isolation procedure. Total RNA from each plate well was transferred to a preamplification plate. Fluidigm's 96.96 Dynamic ArrayTM (Fluidigm, Amsterdam, the Netherlands) technology was used for gene expression analyses by quantitative reverse transcription polymerase chain reaction (qRT-PCR, performed by Quintiles/Expression Analysis, Durham, NC)89. Standard TaqManTM Assays (Applied Biosystems/ThermoFisher Scientific, Foster City, CA) were used to assess the expression of 93 genes selected based on their selectivity and sensitivity to important hepatic receptors known to be modulated by environmental chemicals; importance in human hepatocyte functionality; and hepatotoxicity. […]
Take `Oc1ccc(C(c2ccc(O)cc2)C(Cl)(Cl)Cl)cc1`: the AC50 is 87.5 µM (active).
As to `CCCCC(CC)COC(=O)c1ccccc1C(=O)O` (stereo not given), the call was inactive.
On to `Cc1nn(C)c(Oc2ccccc2)c1C=NOCc1ccc(C(=O)OC(C)(C)C)cc1`, for which the AC50 is 30.3 µM (active).
In the case of `CCOC(=O)C(C)Oc1ccc(Oc2nc3ccc(Cl)cc3o2)cc1` (stereo not given), the compound was classed as inactive.
With `CCCCCOC(=O)COc1cc(N2C(=O)C3=C(CCCC3)C2=O)c(F)cc1Cl`, the call was inactive.
Still for that read-out and setting: then `CCC(C)OC(=O)N1CCCCC1CCO` (stereo not given), with “inactive”.
Take `CCOC(=O)NCCOc1ccc(Oc2ccccc2)cc1`: the concentration at half-maximal activity (AC50) is 75.3 µM (active).
On to `N[C@@H](Cc1cc(I)c(Oc2ccc(O)c(I)c2)c(I)c1)C(=O)O`, for which the result was inactive.
The same measure, in the same setting: under `COC(=O)CSc1cc(N=c2sc(=O)n3n2CCCC3)c(F)cc1Cl` stands “inactive”.
`CCOC(=O)c1ccc(O)cc1`: the outcome was inactive.
Same read-out and setting: then `O=C(c1ccccc1)C1CCCCC1`, with “inactive”.
The same measure, in the same setting: under `O=C(O)c1ccccc1` stands “inactive”.
For the compound `C[C@]12CC[C@@H]3c4ccc(O)cc4C[C@@H](CCCCCCCCCS(=O)CCCC(F)(F)C(F)(F)F)[C@H]3[C@@H]1CC[C@@H]2O` (stereo not given in full), the AC50 was 28.7 µM (active).
Turning to `O=C(c1ccc(O)cc1O)c1ccc(O)cc1O`, the compound was called inactive.
The same measure, in the same setting: under `CCCOC(=O)c1ccc(C(=O)OCCC)nc1` stands “inactive”.
Still for that read-out and setting: then `CSC(=O)c1cccc2nnsc12`, with “inactive”.
As for `C[C@]12C[C@H](O)[C@H]3[C@@H](CCC4=CC(=O)CC[C@@]43C)[C@@H]1CC[C@@H]2C(=O)CO`, the outcome was inactive.
Same read-out and setting: then `CCCN(CCC)C(=O)SCC`, with “inactive”.
Regarding `CCN(CC)C(=O)c1cccc(C)c1`, the compound was classed as inactive.
`S=C([S-])NCCNC(=S)[S-].[Mn+2]`: the AC50 is 2.03 µM (active).
For the compound `CCNc1nc(N)nc(Cl)n1`, the compound was classed as inactive.
Consider `CCCCOCCOCCOCc1cc2c(cc1CCC)OCO2`, for which the call was inactive.
As for `O=C(O)C1(C(=O)Nc2ccc(Cl)cc2Cl)CC1`, the AC50 was 50 µM (active).
`CC1(C)C(C=C(Cl)Cl)C1C(=O)OCc1cccc(Oc2ccccc2)c1` (stereo not given): the compound was called inactive.
Regarding `S=C(S)NCCNC(=S)S.[Mn+2].[S-]C([S-])=NCCN=C([S-])[S-].[Zn+2]`, the concentration at half-maximal activity (AC50) is 780 nM (active) and 954 nM (active) and 816 nM (active).
Still for that read-out and setting: then `N#CSCSc1nc2ccccc2s1`, with 69.3 µM (active); and `CC(=O)[C@H]1CC[C@H]2[C@@H]3CCC4=CC(=O)CC[C@]4(C)[C@H]3CC[C@]12C`, with 32.3 µM (active).
Turning to `CCN(Cc1c(F)cccc1Cl)c1c([N+](=O)[O-])cc(C(F)(F)F)cc1[N+](=O)[O-]`, the outcome was inactive.
The same measure, in the same setting: then `CC(C)CCCCCCc1ccc(O)cc1`, with “inactive”; and `C#CCOC(=O)[C@@H](C)Oc1ccc(Oc2ncc(Cl)cc2F)cc1`, with “inactive”.
Turning to `COCCO`, the compound was called inactive.
Still for that read-out and setting: under `COC(=O)c1ccccc1C(=O)O` stands “inactive”; under `CCCCOC(=O)C(C)Oc1ccc(Oc2ccc(C(F)(F)F)cn2)cc1` (stereo not given), “inactive”.
For the compound `C=CCOC(Cn1ccnc1)c1ccc(Cl)cc1Cl` (stereo not given), the AC50 is 20.5 µM (active).
Consider `COc1c(Cl)ccc(Cl)c1C(=O)O`, for which the outcome was inactive.
Still for that read-out and setting: then `CCCCOC(=O)[C@@H](C)Oc1ccc(Oc2ccc(C(F)(F)F)cn2)cc1`, with “inactive”; and `CCOC(=O)C(C)Oc1ccc(Oc2cnc3cc(Cl)ccc3n2)cc1` (stereo not given), with “inactive”; and `OB(O)O`, with “inactive”.
Same read-out and setting: under `CCCOC(=O)NCCCN(C)C` stands “inactive”; under `CN(C)C(=O)Nc1ccc(Cl)c(Cl)c1`, “inactive”.
